nsP2pro inh: inhibitors of chikungunya virus nsP2 protease. AID 1964107. Q8JUX6. hit rate 1.1% among 31,000. Potency, µM (series often up to 24.9 µM), for inactives: at the top dose activity change, negative = inhibition, actives largely listed as inhibitors. FRET peptide cleavage, nsP2pro, fluorescence 1 h; calls by dose curve; further: nearly all actives have a fitted effect of over 60% in size
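Purified recombinant nsP2pro (150 nM final) in 10 mM Tris-HCl pH 8.0 with 0.01% Tween 20 was preincubated 15 min at room temperature with compound (7 concentrations, up to 25 uM). FRET peptide 2 substrate (2.5 uM final) was then added; fluorescence was read after 1 h.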
* hit, by the source's call; [ ] = dose if it differs, or a comment. Shown is part of a subset that was picked to be rich in hits. On the % scale 0 is the no-effect control and ±100 the full control effect; potency means the concentration at half of the fitted maximal effect.

CNc1oc(-c2c[nH]c3ccccc23)nc1C#N was read as nsP2pro inh inactive.
C/C(=C\c1ccc2c(c1)OCCO2)C1Nc2cccc3cccc(c23)N1 was read as nsP2pro inh inactive.
Screening O=NCc1ccc([N+](=O)[O-])o1 returned nsP2pro inh -23%.
`COc1ccc(S(=O)(=O)N2C[C@@H]3C[C@H](C2)c2ccc(NS(=O)(=O)c4cccc(F)c4)c(=O)n2C3)cc1` gave nsP2pro inh 24%.
For COc1ccc(NC(=O)c2c(NCc3sccc3C)sc3c2CCCC3)c(OC)c1 the results were nsP2pro inh -13%.
`Cc1cc(C)nc(NC(=S)N2CCN(c3cccc(Cl)c3Cl)CC2)c1` gave nsP2pro inh inactive.
`O=C(c1ccccn1)N1C[C@@H]2C[C@H](C1)c1ccc(NS(=O)(=O)c3cccc(F)c3)c(=O)n1C2` gave nsP2pro inh -6%.
For CC#C[C@@H](CC(=O)O)c1ccc(OCc2cccc(-c3ccc(C(F)(F)F)cc3)c2)cc1 the results were nsP2pro inh 452%.
Cc1ccc(-c2ccc(C(C)Nc3nc(-c4ccccc4C(C)C)ncc3C)cc2)cn1 (centres undefined) was read as nsP2pro inh inactive.
Fc1ccc(-c2cccc(CN3CCOCC3)c2)c(Cl)c1 was read as nsP2pro inh 2%.
For CC(=O)Nc1ccccc1 the results were nsP2pro inh -2%.
`Fc1cc(-c2nc(Nc3ccc(F)c(F)c3)c3ccccc3n2)ccn1` gave nsP2pro inh inactive.
COCCn1nc2n(c1=O)CCC1(CC2)CCN(C(=O)CC(C)(C)C)CC1 was read as nsP2pro inh -3%.
Screening O=C(NC1CCCCC1)O[C@@H]1CO[C@H]2[C@@H]1OC[C@@H]2n1nnnc1-c1ccccc1 returned nsP2pro inh -4%[39.2 µM].
`CC1=CC2OC3[C@H](O)C[C@@](C)([C@]34CO4)[C@@]2(CO)[C@H](O)C1=O` (some centres undefined) gave nsP2pro inh 0.31µM*.
O=C(O)c1ccc(-c2ccc3ncnc(NCc4nccs4)c3c2)o1 was read as nsP2pro inh 11µM*.
Cc1ccc(-c2cc(-c3cccnc3)nc3c(C)noc23)c(C)c1 was read as nsP2pro inh inactive.
c1ccc(-n2ccc(-c3nnc4n3CCCCC4)c2)cc1 was read as nsP2pro inh 13µM*.
`O=C(O)Cc1cc(I)c(Oc2ccc(O)c(I)c2)c(I)c1` gave nsP2pro inh 22%.
CC(N)Cc1c[nH]c2ccccc12 (centres undefined) was read as nsP2pro inh -12%.
`COc1cccc(CNc2ccc(S(=O)(=O)Nc3ccc(C4CCNCC4)cc3)cc2)c1O` gave nsP2pro inh -3%.
CCc1cc(C(=O)N2CCN(c3ccccc3)CC2)no1 was read as nsP2pro inh -2%.
For CCOC(=O)/C=C/c1ccc(O)c(OC)c1 the results were nsP2pro inh -12%.
`Cc1cccc(C(=O)N2CCC(c3nc(-c4cccn4C)no3)C2)c1` (centres undefined) gave nsP2pro inh inactive.
For COC(=O)[C@@H](N)CS the results were nsP2pro inh 11µM*.
`O=C(CCCCCCSc1ccc2ccccc2c1)NO` gave nsP2pro inh 29%.
For CCN(CC)C(=O)N[C@@H]1C=C2c3cccc4[nH]cc(c34)C[C@@H]2N(C)C1 the results were nsP2pro inh 12µM*.
`C=CC(=O)Nc1cc(Nc2ncc(C(=O)OC(C)C)c(-c3cn(C)c4ccccc34)n2)c(OC)cc1N(C)CCN(C)C` gave nsP2pro inh -17%.
Screening O=c1ccc(-c2cccs2)c2n1C[C@H]1C[C@@H]2CN(S(=O)(=O)c2ccccc2)C1 returned nsP2pro inh 16µM*.
`Cc1cc(C)nc(NC(=S)N2CCN(c3ccc4cn(C)nc4c3)CC2)c1` gave nsP2pro inh inactive.
Screening CC(C)NC(=O)N[C@H]1C[C@H]2C(=O)NC[C@@H](CCC(=O)N3CCN(c4ccccn4)CC3)N2C1 returned nsP2pro inh 0%.
`Clc1ccc2c(c1)C1=NCCN1c1c(-c3noc(C4CC4)n3)ncn1-2` gave nsP2pro inh 2%.
For COc1cccc2c1C(=O)c1c(O)c3c(c(O)c1C2=O)C[C@@](O)(C(=O)CO)CC3OC1CC(N2CCOC(OC)C2)C(O)C(C)O1 (some centres undefined) the results were nsP2pro inh 210%.
CCSc1ncc(Cl)c(C(=O)Nc2ccc(S(=O)(=O)N(C)c3ccccc3)cc2)n1 was read as nsP2pro inh -12%.
`COC1(O[C@H]2CC[C@H]3[C@@H]4CC[C@H]5C[C@@H]6S[C@@H]6C[C@]5(C)[C@H]4CC[C@]23C)CCCC1` gave nsP2pro inh 2%.
For CCCNC(=O)N[C@@H]1CCC[C@@H](C(=O)NCc2cc(C)on2)CC(=O)N(C)C1 the results were nsP2pro inh 28%[39.2 µM].
COc1cn(-c2ccc(-n3cccn3)cc2F)nc(-c2ccnn2-c2ccccc2)c1=O was read as nsP2pro inh -7%.
CCc1cc(C(=O)Nc2sc(C)c(CC)c2C#N)no1 was read as nsP2pro inh 11µM*.
For COc1ccc(-c2ccc3cc(C(=O)O)ccc3c2)cc1C12CC3CC(CC(C3)C1)C2 the results were nsP2pro inh -21%.
